Test results from PubChem BioAssay (Tox21).
Results filed as inconclusive are left out. Entries that show only a call come without a potency. Calls of active or inactive are those of the source. Unless noted, calls follow the shape of the dose curve; as a rule, active = well fitted curve in the direction sought with a large enough effect in the repeat runs; inconclusive = weak or mixed curves; inactive = no such curve, though single readings can be large; an effect the other way counts as inactive or inconclusive.

Legend:
[1] = qHTS assay for identifying genotoxic compounds that show differential cytotoxicity against isogenic chicken DT40 cell lines with known DNA damage response pathways - wild type cell line (AID 743012); details: DT40 wild type chicken cells viability, CellTiter-Glo, 40 h; series mostly up to 68.4 µM; also: nearly all actives have a fitted effect of over 60% in size; also: potency is read from the fitted curve at half-maximal effect
Outline: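 Cytotoxicity in repair-proficient parental chicken DT40 cells serves as the comparator for Rad54/Ku70- and Rev3-deficient lines. Cells were exposed to compounds for 40 h at 37 C/5% CO2, and ATP-based luminescence (CellTiter-Glo) measured viability.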

[2] = qHTS assay for identifying genotoxic compounds that show differential cytotoxicity against isogenic chicken DT40 cell lines with known DNA damage response pathways - Rev3 mutant cell line (AID 743014); details: chicken DT40 Rev3-/- viability, CellTiter-Glo, 40 h; series mostly up to 68.4 µM; also: nearly all actives have a fitted effect of over 55% in size; also: potency is read from the fitted curve at half-maximal effect
[3] = qHTS assay for identifying genotoxic compounds that show differential cytotoxicity against isogenic chicken DT40 cell lines with known DNA damage response pathways - Rad54/Ku70 mutant cell line (AID 743015); details: DT40 Rad54/Ku70 mutant viability, CellTiter-Glo, 40 h; series mostly up to 66.8 µM; also: nearly all actives have a fitted effect of over 60% in size; also: potency is read from the fitted curve at half-maximal effect
[4] = biological target: Androgen receptor (Homo sapiens) (UniProt P10275); assay: qHTS assay to identify small molecule antagonists of the androgen receptor (AR) signaling pathway (AID 743035; active = well fitted inhibition curve with a large enough effect in the signal ratio in the repeat runs, not every such curve was filed as active; the % refers to the signal ratio; also: potency is read from the fitted curve at half-maximal effect); details: HEK293 AR-UAS-bla, R1881-stimulated, beta-lactamase FRET, 16 h; series mostly up to 58.5 µM
Outline: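 Steps: seed AR-UAS-bla GripTite HEK293 cells, incubate 4 h at 37C; pin in test compound, then add agonist R1881; incubate 16 h at 37C; add LiveBLAzer B/G FRET substrate, 2 h at room temperature; read fluorescence.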

[5] = biological target: Androgen receptor (Homo sapiens) (UniProt P10275); assay: qHTS assay to identify small molecule agonists of the androgen receptor (AR) signaling pathway using the MDA cell line (AID 743040; also: nearly all actives have a fitted effect of over 20% in size; also: potency is read from the fitted curve at half-maximal effect); details: MDA-kb2 AR-luc cells, MMTV luciferase, 16 h; series mostly up to 70.3 µM
Outline: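 Testing was done with the MDA-kb2 AR-luc line, a human breast carcinoma stably transfected with MMTV-luciferase containing AR and GR response elements. Cells were exposed 16 h at 37C before ONE-Glo luminescence detection.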

[6] = qHTS assay to identify small molecule antagonists of the androgen receptor (AR) signaling pathway using the MDA cell line - cell viability counter screen (AID 743041; also: nearly all actives have a fitted effect of over 45% in size); details: MDA-kb2 viability, CellTiter-Fluor, 16 h, cells co-treated with R1881 androgen agonist; series mostly up to 70.3 µM
Outline: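 Compound exposure lasted 16 h at 37C in MDA-kb2 AR-luc cells stimulated with R1881. Protease-based CellTiter-Fluor reagent was applied for the final 30 min and fluorescence measured.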

[7] = qHTS assay to identify small molecule antagonists of the androgen receptor (AR) signaling pathway - cell viability counter screen (AID 743033; also: nearly all actives have a fitted effect of over 45% in size; also: potency is read from the fitted curve at half-maximal effect); details: AR-bla HEK293 viability, CellTiter-Glo luminescence, 16 h; series mostly up to 58.5 µM
[8] = biological target: Androgen receptor (Homo sapiens) (UniProt P10275); assay: qHTS assay to identify small molecule agonists of the androgen receptor (AR) signaling pathway (AID 743036; active = well fitted activation curve with a large enough effect in the signal ratio in the repeat runs, with a control signal flat, not every such curve was filed as active; the % refers to the signal ratio; also: potency is read from the fitted curve at half-maximal effect); details: HEK293 AR-UAS-bla GripTite, beta-lactamase FRET ratio, 16 h; series mostly up to 62.4 µM
Outline: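 Beta-lactamase under UAS control, stably integrated in HEK293 GripTite cells, reports receptor activation. After 16 h compound treatment, cells received FRET substrate for 2 h at room temperature before fluorescence reading.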

[9] = biological target: Androgen receptor (Homo sapiens) (UniProt P10275); assay: qHTS assay to identify small molecule antagonists of the androgen receptor (AR) signaling pathway using the MDA cell line (AID 743042; also: nearly all actives have a fitted effect of over 55% in size; also: potency is read from the fitted curve at half-maximal effect); details: MDA-kb2 AR-luc, MMTV luciferase, R1881 antagonist, 16 h; series mostly up to 70.3 µM
Outline: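 MDA-kb2 breast carcinoma cells carrying MMTV-luciferase (AR/GR responsive) were co-treated with compounds and the agonist R1881 for 16 h at 37C. Inhibition read as ONE-Glo luminescence; CellTiter-Fluor fluorescence measured in parallel for cytotoxicity.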

Chain of Androgen receptor (Homo sapiens) (P10275 whole entry, looked up): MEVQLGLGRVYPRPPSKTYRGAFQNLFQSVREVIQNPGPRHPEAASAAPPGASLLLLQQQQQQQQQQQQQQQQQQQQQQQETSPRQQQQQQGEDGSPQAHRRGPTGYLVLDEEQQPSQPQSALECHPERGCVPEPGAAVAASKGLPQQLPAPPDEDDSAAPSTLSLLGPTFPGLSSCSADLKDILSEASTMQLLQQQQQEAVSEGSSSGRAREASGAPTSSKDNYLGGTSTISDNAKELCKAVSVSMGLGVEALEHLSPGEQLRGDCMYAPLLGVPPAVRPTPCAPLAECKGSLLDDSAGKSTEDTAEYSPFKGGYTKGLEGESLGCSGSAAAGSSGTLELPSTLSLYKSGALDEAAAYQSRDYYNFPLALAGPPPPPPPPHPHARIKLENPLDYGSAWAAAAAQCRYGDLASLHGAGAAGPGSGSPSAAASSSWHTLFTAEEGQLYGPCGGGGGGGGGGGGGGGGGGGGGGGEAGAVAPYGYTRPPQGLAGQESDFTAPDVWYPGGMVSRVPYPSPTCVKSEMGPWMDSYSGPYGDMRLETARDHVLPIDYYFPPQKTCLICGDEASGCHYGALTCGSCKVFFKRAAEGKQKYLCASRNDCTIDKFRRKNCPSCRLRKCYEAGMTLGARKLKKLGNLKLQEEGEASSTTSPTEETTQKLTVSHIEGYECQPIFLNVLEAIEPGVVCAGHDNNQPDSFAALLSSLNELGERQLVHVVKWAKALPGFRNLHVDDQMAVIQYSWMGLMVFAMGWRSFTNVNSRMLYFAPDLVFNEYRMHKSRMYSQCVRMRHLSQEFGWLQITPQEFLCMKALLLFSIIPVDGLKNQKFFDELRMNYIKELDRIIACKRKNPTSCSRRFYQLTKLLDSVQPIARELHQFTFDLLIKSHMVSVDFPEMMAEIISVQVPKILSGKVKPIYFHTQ

| SMILES | Potency [1] | Potency [2] | Potency [3] | Potency [4] | Potency [5] | Potency [6] | Potency [7] | Potency [8] | Potency [9] |
| --- | --- | --- | --- | --- | --- | --- | --- | --- | --- |
| O=C1CSC2(CCN(CCCN3c4ccccc4Sc4ccc(Cl)cc43)CC2)N1 | 5.96 µM (active) | 7.5 µM (active) | 8.41 µM (active) | 21.3 µM (active) | inactive | inactive |  |  |  |
| CO[C@@]1(NC(=O)C2SC(=C(C(N)=O)C(=O)O)S2)C(=O)N2C(C(=O)O)=C(CSc3nnnn3C)CS[C@@H]21 (stereo partly drawn) | inactive | inactive | inactive |  |  | inactive | inactive |  |  |
| C=CC[C@@H]1/C=C(\C)C[C@H](C)C[C@H](OC)[C@H]2O[C@@](O)(C(=O)C(=O)N3CCCC[C@H]3C(=O)O[C@H](/C(C)=C/[C@@H]3CC[C@@H](O)[C@H](OC)C3)[C@H](C)[C@@H](O)CC1=O)[C@H](C)C[C@@H]2OC | 5.31 µM (active) | 4.22 µM (active) | 6.68 µM (active) | 16.9 µM (active) | inactive |  | inactive | inactive | inactive |
| CC(C)Cc1ccc([C@@H](C)C(=O)NS(C)(=O)=O)cc1 |  |  |  |  |  | inactive | inactive |  |  |
| CO[C@H]1C[C@@H]2CC[C@@H](C)[C@@](O)(O2)C(=O)C(=O)N2CCCC[C@H]2C(=O)O[C@H]([C@H](C)C[C@@H]2CC[C@@H](OC(=O)C(C)(CO)CO)[C@H](OC)C2)CC(=O)[C@H](C)/C=C(\C)[C@@H](O)[C@@H](OC)C(=O)[C@H](C)C[C@H](C)/C=C/C=C/C=C/1C | inactive | inactive | inactive |  |  | inactive | inactive |  |  |
| CC[C@@]1(O)C(=O)OCc2c1cc1n(c2=O)Cc2cc3c([N+](=O)[O-])cccc3nc2-1 | 0.119 µM (active) | 0.0944 µM (active) | 0.0841 µM (active) |  |  |  | inactive |  |  |
| C=C1C(=C/C=C2\CCC[C@]3(C)[C@@H]([C@H](C)CCCC(C)(C)O)CC[C@@H]23)C[C@@H](O)C[C@@H]1O | 5.96 µM (active) | 11.9 µM (active) | 10.6 µM (active) |  |  |  | inactive |  |  |
| O=C(O)CCC/C=C\C[C@@H]1[C@@H](/C=C/[C@@H](O)COc2cccc(Cl)c2)[C@H](O)C[C@@H]1O | inactive |  | inactive | inactive | inactive | inactive | inactive |  | inactive |
| CC[C@@H](C(=O)[C@@H](C)[C@@H](O)[C@H](C)[C@@H]1O[C@@H]([C@@H](CC)C(=O)O)CC[C@@H]1C)[C@H]1O[C@]2(C=C[C@@H](O)[C@]3(CC[C@@](C)([C@H]4CC[C@](O)(CC)[C@H](C)O4)O3)O2)[C@H](C)C[C@@H]1C | 1.5 µM (active) |  | 1.19 µM (active) |  |  |  | 1.51 µM (active) |  |  |
| CC1=C(/C=C/C(C)=C/C=C/C(C)=C/C=C/C=C(C)/C=C/C=C(C)/C=C/C2=C(C)C[C@@H](O)CC2(C)C)C(C)(C)C[C@H](O)C1 | 7.5 µM (active) | 13.3 µM (active) | 11.9 µM (active) |  | inactive | inactive | inactive |  | 29.8 µM (active) |
| CCC(=O)O[C@H]1CC[C@H]2[C@@H]3CCc4cc(O)ccc4[C@H]3CC[C@]12C | 23.7 µM (active) |  | 23.7 µM (active) |  | 4.73 µM (active) | inactive | inactive | 3.01 µM (active) | inactive |
| CCCCCCCC(=O)CC[C@@H]1[C@@H](C/C=C\CCCC(=O)OC(C)C)[C@@H](O)C[C@H]1O | 8.41 µM (active) |  | 13.3 µM (active) |  |  | inactive |  |  |  |
| CC(C)C(=O)OCC(=O)[C@@]12O[C@H](C3CCCCC3)O[C@@H]1C[C@H]1[C@@H]3CCC4=CC(=O)C=C[C@]4(C)[C@H]3[C@@H](O)C[C@@]12C |  | inactive |  |  |  | inactive | inactive |  |  |
| NC(=O)C[C@@H](N)C(=O)O | inactive | inactive | inactive |  |  | inactive | inactive |  |  |
| CC(C)N1CCN(c2ccc(OC[C@H]3CO[C@](Cn4cncn4)(c4ccc(Cl)cc4Cl)O3)cc2)CC1 | 4.52 µM (active) | 5.07 µM (active) | 6.39 µM (active) |  |  | inactive | inactive |  |  |
| CCCCCCCCCCCCCCCCSCC(COC)COP(=O)([O-])OCC[N+](C)(C)C (stereo not drawn) |  | inactive | inactive |  | inactive | inactive | inactive |  | inactive |
| CCCCCCCCCCCCCCCC(=O)O[C@@H]1CC(C)=C(/C=C/C(C)=C/C=C/C(C)=C/C=C/C=C(C)/C=C/C=C(C)/C=C/C2=C(C)C[C@@H](OC(=O)CCCCCCCCCCCCCCC)CC2(C)C)C(C)(C)C1 | inactive | inactive | inactive |  |  | inactive | inactive |  |  |
| C=C1C(=O)O[C@H]2[C@H]1CC/C(C)=C\CC[C@@]1(C)O[C@@H]21 | 2.98 µM (active) | 2.98 µM (active) | 4.22 µM (active) | 23.9 µM (active) | inactive |  | 23.9 µM (active) |  | 6.68 µM (active) |
| O=[N+]([O-])c1c(Cl)cccc1-c1c[nH]cc1Cl | 18.8 µM (active) | 23.7 µM (active) | 26.6 µM (active) |  |  | inactive | inactive |  |  |
| CCCC1([C@H](O)C/C=C/[C@H]2[C@H](O)CC(=O)[C@@H]2CCCCCCC(=O)OC)CCC1 | 11.9 µM (active) | 23.7 µM (active) | 13.3 µM (active) |  | inactive |  | 16.9 µM (active) |  | inactive |
| COc1cc([C@@H]2c3cc4c(cc3C(O[C@@H]3O[C@@H]5COC(c6cccs6)O[C@H]5[C@H](O)[C@H]3O)C3COC(=O)[C@@H]32)OCO4)cc(OC)c1O (stereo partly drawn) | 0.0119 µM (active) | 0.0119 µM (active) | 0.0011 µM (active) |  |  | inactive | 0.301 µM (active) |  |  |
| CC[C@@H](C(=O)O)[C@@H]1O[C@@H]([C@@H](C)[C@H](O)[C@H](C)C(=O)[C@H](CC)[C@H]2O[C@]3(C=C[C@@H](O)[C@]4(CC[C@@](C)([C@H]5CC[C@](O)(CC)[C@H](C)O5)O4)O3)[C@H](C)C[C@@H]2C)[C@@H](C)C[C@@H]1C | 0.237 µM (active) | 0.168 µM (active) | 0.237 µM (active) |  |  |  |  |  |  |
| CCCCCCCCCCCCCCCC(=O)OC[C@@H](COP(=O)([O-])OCC[N+](C)(C)C)OC(=O)CCCCCCCCCCCCCCC | inactive |  | inactive | inactive | inactive |  | inactive | inactive | inactive |
